Screening results (PubChem BioAssay)
Most compounds without a hit are left out; they make up all but 2.6% or so of the library.
Cruzain inh noDet: cruzain (T. cruzi) inhibition without detergent; purified cruzain, Z-FR-AMC fluorescence, no detergent; Potency, µM, for the others: max response, negative = inhibition, usual class: inhibitors; 200,000 tested, 2.3% active; AID 1476;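 note: plate controls were enzyme without inhibitor for no effect and buffer without enzyme for full effect; nearly all actives have a fitted effect of over 40% in size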
Target sequence (P25779 123-467 limits assumed): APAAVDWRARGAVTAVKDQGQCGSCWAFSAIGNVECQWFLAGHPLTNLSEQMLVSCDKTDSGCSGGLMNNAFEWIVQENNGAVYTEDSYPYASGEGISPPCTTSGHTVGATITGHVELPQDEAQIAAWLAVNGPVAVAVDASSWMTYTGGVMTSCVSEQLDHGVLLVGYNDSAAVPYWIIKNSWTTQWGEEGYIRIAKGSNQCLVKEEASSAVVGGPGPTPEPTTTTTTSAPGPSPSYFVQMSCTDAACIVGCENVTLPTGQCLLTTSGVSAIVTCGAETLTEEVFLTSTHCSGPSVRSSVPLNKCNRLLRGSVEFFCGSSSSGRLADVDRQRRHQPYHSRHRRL
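Detergent-free condition (0.00005% Triton X-100) in acetate buffer pH 5.5 with DTT. 1.5 nM enzyme and compound were pre-mixed 15 min, then 2 uM Z-FR-AMC substrate added; reaction progress from fluorescence change between first and third reads (60 s).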
Cruzain Triton: cruzain (T. cruzi) inhibition with detergent | Potency, µM, without a hit: max response, negative = inhibition, hits mostly inhibitors | purified cruzain, Z-FR-AMC fluorescence, 0.01% Triton | P25779 | 200,000 tested, 0.43% active;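 note: plate controls were neutral wells for no effect and buffer without enzyme for full effect; nearly all actives have a fitted effect of over 40% in size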
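15 min RT preincubation of 1.5 nM cruzain with compound, then 2 uM Z-FR-AMC added; kinetic AMC fluorescence, 60 s delta. Triton X-100 0.01%, pH 5.5.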
Papain counter: counter-screen for cruzain inhibitors: papain inhibition. shares compounds with Cruzain Triton. purified papain, Z-FR-AMC fluorescence cleavage. Potency, µM, for inactives: max response, negative = inhibition, actives largely listed as inhibitors. 410 tested, 41% active;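 note: 0% = no-compound wells and -100% = no-enzyme wells; nearly all actives have a fitted effect of over 35% in size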
Numbers without * were called inactive; ? = inconclusive; / = no result given. Calls come from the whole dose curve; as a rule, active = well fitted curve in the direction sought with a large enough effect; inconclusive = small, poorly fitted or top-dose-only effect, or another doubt; inactive = no such curve, though single readings can be large; an effect the other way counts as inactive or inconclusive. Potency is the fitted concentration of half-maximal effect.

SMILES	Cruzain inh noDet	Cruzain Triton	Papain counter
CSc1cccc(-c2nnc(NC(=O)c3ccc4c(c3)OCCO4)o2)c1	-1.6%	3.1%	/
CCC(CC)C(=O)Nc1cccc(-c2nc3cccnc3s2)c1	-14.1%	-5.4%	/
CCOC(=O)CNc1ncnc2c1nnn2C	-0.8%	0.9%	/
O=c1c2ccccc2sc2nc(C3CCCCC3)n(Cc3ccco3)c(=O)c12	-22.3%	15.8µM*	-14.0%
Cc1ccc(C(=O)NCCn2c(N)c(C#N)c3nc4ccccc4nc32)cc1	?	-6.5%	28.2µM*
Cc1cc(C)cc(OCCn2c(CCNC(=O)C3CCCCC3)nc3ccccc32)c1	0.7%	1.78µM*	1.6%
Cc1ccc(CNC(=O)CN(c2ccc(Cl)cc2Cl)S(=O)(=O)c2ccccc2)cc1	9.5%	-6.9%	/
COc1ccc(CCNC(=O)c2ccc3c(c2)N(Cc2ccc(C)cc2)CCS3)cc1OC	-2.0%	-3.7%	/
CCOC(=O)c1ccc(NC(=O)c2ccc(CN3C(=O)CCn4nc(C)cc43)cc2)cc1	19.6%	3.5%	/
Cc1ccc(C)c(CN2C(=O)C3(OCCCO3)c3ccccc32)c1	-2.7%	-6.2%	/
CCN(CC)CCn1c2ccc(F)cc2c2nc(C)sc21	-7.4%	-0.1%	/
COc1cccc2c1[C@@H]1CN(CCCCn3c(=O)[nH]c4c(sc5ncc(-c6ccccc6)nc54)c3=O)C[C@@H]1CO2	?	28.2µM*	-13.5%
O=C(Nc1ccc2c(c1)OCO2)C1CCN(S(=O)(=O)Cc2ccccc2)CC1	-9.3%	2.2%	/
O=C(Cn1nnc(-c2cccc(C(F)(F)F)c2)n1)NCc1ccc(F)cc1	-7.0%	-0.6%	/
COCCN1C(=O)C(CC(=O)Nc2ccc(C(=O)O)cc2)SC1=Nc1ccccc1 (stereo not drawn)	0.3%	0.2%	/
CC(=O)[C@@H]1[C@H]2[C@H](C(=O)[C@H]3OC[C@@H]2O3)[C@H]2C=Cc3ccccc3N21	?	-3.8%	/
Cc1cnc(CNc2ncnc3ccc(-c4cccc(C#N)c4)cc23)cn1	-9.2%	1.4%	/
CCSc1nnc(NC(=O)/C=C/c2ccc3c(c2)OCO3)s1	15.8µM*	15.8µM*	7.4%
NCC1O[C@@H](OC2C(N)C[C@H](N)[C@@H](O[C@H]3OC(CO)C(O)C(N)C3O)C2O)C(N)C(O)C1O (stereo partly drawn)	-5.1%	-6.5%	/
CCOC(=O)c1sc(NC(=O)C(OC(C)=O)c2ccccc2)nc1C (stereo not drawn)	-1.7%	-16.7%	/
CCC(C(=O)NC1CCCCC1)n1c(SCc2ccc(F)cc2)nc2ccncc21 (stereo not drawn)	0.5%	12.6µM*	-15.1%
O=C(Cn1ncc2c3ccccc3n(Cc3ccccc3F)c2c1=O)NCc1ccccc1Cl	-3.3%	-1.0%	/
Cc1ccc(CNC(=O)Cn2c(=O)n(Cc3ccccc3)c(=O)c3sc4ccccc4c32)cc1	4.9%	-1.3%	/
COc1ccc(Cn2c(C(=O)O)c(CNCc3ccccc3F)c3ccc(OC)cc32)cc1	-3.3%	-3.6%	/
COc1ccc(OC)c(NC(=O)COC(=O)CNC(=O)c2ccc(OC)c(OC)c2)c1	1.8%	-1.3%	/
SMILES	Cruzain inh noDet	Cruzain Triton	Papain counter
COc1cccc(C2c3c(-c4ccccc4O)n[nH]c3C(=O)N2CCc2ccc(OC)c(OC)c2)c1 (stereo not drawn)	2.0%	-9.7%	/
Cc1ccc(NC(=O)CCC(=O)OCC(=O)c2ccc(-c3ccccc3)cc2)cc1	4.6%	-5.3%	/
COc1ccc(CNC(=O)C(C)n2nc(C)c3sc4ccccc4c3c2=O)cc1OC (stereo not drawn)	-1.7%	-2.5%	/
CC(C)=CC1C(CO)C1(C)C (stereo not drawn)	1.2%	5.1%	/
COc1ccc(-c2ccc(-c3nnc(-c4cc(OC)ccc4OC)o3)cc2)cc1	25.1µM*	?	11.2µM*
COc1ccc(/C=N/N2C(=O)c3ccccc3C2=O)cc1	-1.6%	0.0%	/
O=S(=O)(c1ccccc1)c1nc(-c2ccco2)oc1NCc1ccco1	-6.6%	-9.1%	/
COc1ccc(S(=O)(=O)n2nc(OC(=O)c3ccc(C)cc3)cc2N)cc1	-26.1%	-11.2%	/
CCCNC(=O)CSc1nc2ccccc2nc1Cc1ccc(Cl)cc1	-10.3%	4.9%	/
Cc1ccc(Cn2c(CCNC(=O)c3cccc(C)c3)nc3ccccc32)cc1	24.6%	5.01µM*	-12.5%
NC(=S)N/N=C/c1ccc(-c2ccc(Cl)c(Cl)c2)o1	0.631µM*	0.631µM*	6.31µM*
Cn1c(SCC(=O)Nc2ccccc2)nc(O)cc1=O	-10.5%	-3.7%	/
O=C(/C(=N\Nc1ccc([N+](=O)[O-])cc1)Sc1nnnn1-c1ccccc1)c1ccccc1	?	-7.8%	/
CCCCCCOC(=O)C(C#N)c1nc2ccccc2nc1N1CCN(C)CC1 (stereo not drawn)	3.7%	-1.7%	/
Cc1nc2cc(-c3cccc(F)c3)nn2c(C)c1CCC(=O)Nc1ccccc1C(N)=O	-7.0%	1.0%	/
Cc1ccc(-c2nc3c(=O)n(C)c(=O)nc-3n(C)n2)cc1	/	/	-7.2%
S=C(c1ccc(-c2cc(Cl)ccc2Cl)o1)N1CCOCC1	-10.9%	-14.8%	/
Nc1c(Cl)cc(Cl)cc1Cl	0.5%	2.0%	/
Cc1cc(C)cc(OCCCn2c(CCNC(=O)C3CCCCC3)nc3ccccc32)c1	3.4%	2µM*	25.1µM*
